# H9c2 TAG inh = inhibitors of triacylglycerol accumulation, primary screen, cell-based, uHTS, fluorescence, H9c2; H9c2 cells, Nile Red lipid (TAG) fluorescence; cells loaded with 200 µM oleic acid; inhibition, % at 12.5 µM; 0.66% of 230,000 active; AID 651582, 2012;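 active means pattern-corrected inhibition of lipid staining of at least 50% with the nuclear-stain viability signal not falling by more than 50%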
# Kir21 block = inhibitors of mouse Kir2.1 inward-rectifier potassium channel; Inward rectifier potassium channel 2 (Mus musculus), P35561; HEK293-Kir2.1, FluxOR thallium flux fluorescence; stronger effect = lower value; B-score at 10 µM; 0.85% of 310,000 active;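 active means fluorescence ratio B-score at or below minus 3 SD of library scores, with starting-brightness B-score within 2 SD, cut at about -4.2 in these data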;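 further: channel flux triggered by added potassium and thallium sulfate stimulus; B-score of peak minus minimum fluorescence over baseline after thallium stimulus; more negative B-score means stronger Kir2.1 block with less thallium influx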
# CHT allo act = CHT positive allosteric modulators, primary screen, cell-based, membrane potential dye, choline EC20; B-score at 10 µM; 0.49% of 310,000 active; CHT-expressing cells; stronger effect = higher value; LV-AA mutant CHT in HEK293 cells; AID 488977, 2010; High affinity choline transporter 1 (Homo sapiens), Q9GZV3;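 active means initial fluorescence not abnormally high and integrated response B-score, plate-corrected, over 3 SD above library mean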
# Target sequence (Q9GZV3 whole entry, looked up): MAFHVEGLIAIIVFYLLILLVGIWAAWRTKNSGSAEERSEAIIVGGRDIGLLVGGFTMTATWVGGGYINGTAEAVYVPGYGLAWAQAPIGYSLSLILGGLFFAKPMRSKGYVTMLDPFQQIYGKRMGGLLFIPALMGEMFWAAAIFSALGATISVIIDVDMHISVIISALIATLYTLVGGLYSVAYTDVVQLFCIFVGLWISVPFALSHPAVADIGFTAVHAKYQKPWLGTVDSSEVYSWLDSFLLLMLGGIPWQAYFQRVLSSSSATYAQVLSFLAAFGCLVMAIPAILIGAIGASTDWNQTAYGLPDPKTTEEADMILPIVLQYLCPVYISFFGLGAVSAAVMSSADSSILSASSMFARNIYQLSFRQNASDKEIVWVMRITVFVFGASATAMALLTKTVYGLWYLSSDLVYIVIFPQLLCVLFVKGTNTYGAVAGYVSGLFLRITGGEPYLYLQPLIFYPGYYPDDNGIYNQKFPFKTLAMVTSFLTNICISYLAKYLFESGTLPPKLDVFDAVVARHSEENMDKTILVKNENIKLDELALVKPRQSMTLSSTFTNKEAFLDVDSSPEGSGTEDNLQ
# CHT block = inhibitors of human choline transporter CHT | High affinity choline transporter 1 (Homo sapiens), Q9GZV3 | CHT-expressing cells, membrane potential dye, choline response; stronger effect = lower value | B-score at 10 µM | 0.86% of 310,000 active | AID 488975, 2010;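 active means B-score over 3 SD under the library average, and starting fluorescence ratio not unusually high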;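 further: choline stimulus applied at its EC90 after an EC20 pre-addition; B-score computed on integrated fluorescence ratio after choline addition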
# A number is an active result; 0 = inactive; - = not tested or not shown. This is a sample that favours compounds with a hit; in the whole collection about 2% have one here.
SMILES,H9c2 TAG inh,Kir21 block,CHT allo act,CHT block
CCOc1ccccc1CN1CCN(CCCc2ccccc2)CC1CCO (stereo unspecified),-,0,0,0
O=S(=O)(c1ccccc1)N1CCCC1c1cccs1 (stereo unspecified),0,-5.4,0,0
CN(C)CCCn1c2c3ccccc3ccc2c2oc(=O)c3ccccc3c21,78,-,-,-
O=C(COc1ccccc1/C=C1/NC(=O)NC1=O)Nc1ccccc1,-,0,0,0
COc1ccc(Cl)cc1S(=O)(=O)n1c([N+](=O)[O-])cnc1C,-,0,0,0
N#Cc1ccc(S(=O)(=O)NC2CCCCNC2=O)cc1 (stereo unspecified),-,0,0,0
Cc1nn2c(NCCCn3ccnc3)cc(C(C)C)nc2c1-c1ccccc1,0,-5,0,0
CC(=O)[C@@]1(O)CC[C@H]2[C@@H]3CCC4=CC(=O)CC[C@]4(C)[C@H]3[C@@H](O)C[C@@]21C,0,0,0,-6.63
CC1CC(C)CN(S(=O)(=O)N2CCCC(C(=O)NCCc3ccccc3)C2)C1 (stereo unspecified),-,0,0,0
CC(C)=CCc1c(O)ccc2c1OC(c1ccc(O)c(O)c1)CC2=O (stereo unspecified),-,-7.08,0,0
COCCCNC(=O)CC(NCCCOC)C(=O)O (stereo unspecified),-,0,0,0
O=C(NCCCN1CCc2ccccc2C1)Nc1ccc(Cl)cc1,-,-4.7,0,0
Cc1ccccc1C(=O)c1cccn1CC(=O)NCC(C)c1ccccc1 (stereo unspecified),-,-6.4,0,0
COc1ccc(-c2cc(C(=O)NCC3CCCCC3)[nH]n2)c(C)c1,0,-,-,-
CCOc1ccccc1NC(=O)COc1coc(CN2CCc3ccccc32)cc1=O,0,0,0,0
C=CCOc1c(Br)cc(/C=N/O)cc1OCC,-,-6.02,0,0
COCCCNCCCOc1ccc(Cl)cc1C(C)(C)C,-,-5.1,0,0
CCn1cc(Cl)c(C(=O)N2N=C(c3ccc4ccccc4c3)CC2c2ccccc2O)n1 (stereo unspecified),0,0,0,0
COc1ccc(NS(=O)(=O)c2ccc(OC)c3ccccc23)cn1,0,-5.33,0,0
Cc1sc2ccc3sccc3c2[n+]1C,-,0,12,0
COc1ccc(S(=O)(=O)Nc2ccccc2SC)cc1C,-,-6.7,0,0
O=C(CCCO)c1ccc2c(c1)OCCO2,-,0,0,0
CN(C)CCCN(C(=O)c1ccc2c(c1)CCCC2)c1nc2ccc(Cl)cc2s1,-,-4.28,0,0
COC(=O)C1CCN(CC(=O)Nc2cc(Cl)ccc2OC)CC1,-,0,0,-9.68
COc1ccc(Cl)cc1C(=O)NNC(=O)c1ccncc1,0,0,0,0
SMILES,H9c2 TAG inh,Kir21 block,CHT allo act,CHT block
COc1ccc(OCc2cc(C(=O)N(Cc3nccn3C)C(C)C)no2)c2ccccc12,-,0,0,0
C[C@@H](NC(=O)[C@@H]1Cc2ccccc2CN1)C(=O)NCC1CCCO1 (stereo partly specified),-,0,0,0
Cc1ccc(S(=O)(=O)NCc2c(-c3ccccc3)noc2C)cc1,0,-4.3,0,0
Cc1ccc(C)c(OCC(O)CN2CCc3ccccc3C2)c1C (stereo unspecified),-,-5.68,0,0
CCCCOC(=O)NS(=O)(=O)c1sc(CC(C)C)cc1-c1ccc(Cn2c(CC)nc3c(C)cc(C)nc32)cc1,-,-,0,0
CCN(CC)CCNC(=O)c1ccc(NC(=O)c2cc(S(=O)(=O)N3CCCCC3)ccc2N2CCOCC2)cc1,0,-,-,-
CC(Sc1nc2ccccc2s1)C(=O)NC1CCCc2ccccc21 (stereo unspecified),-,-5.8,0,0
Cc1c(C)n(Cc2ccccc2)c2ccc(C(=O)NCCN3CCOCC3)cc12,-,0,0,0
O=C(O)Cc1ccc(S(=O)(=O)N2CCCC2)s1,0,-,-,-
CC(C)c1nc2n[nH]c(N)c2c2c1CCCC2,0,-6.8,0,0
COc1ccc(C(=O)Nc2cccc3nc(C)ccc23)cc1OC,-,0,0,0
O=C(O)c1ccc(Cl)cc1Nc1nc2cc(Cl)ccc2o1,-,0,0,0
O=C(Nc1nc(=S)ss1)c1ccc(Cl)cc1Cl,0,0,0,-9.2
COc1cccc(C2c3[nH]c4ccccc4c3CCN2Cc2cccn2-c2ncccn2)c1 (stereo unspecified),0,0,0,0
CCn1c(SCC(=O)N/N=C/c2cccs2)nc2ccccc21,-,-4.84,0,0
CCCCC(=O)NNC(=S)NC(=O)c1ccc([N+](=O)[O-])cc1,0,0,0,0
NC(=O)NC(=O)C(Nc1ccc(N2CCCCC2)cc1)c1ccccc1 (stereo unspecified),-,0,0,0
O=C(/C=C/c1ccccc1)n1cnnc1SC/C=C/c1ccccc1,-,-6.9,0,0
COc1ccc(-c2nc(CSCC(=O)NCCC3=CCCCC3)c(C)o2)cc1OC,0,-5.06,0,0
Nn1c(SCC(=O)Nc2ccc(S(N)(=O)=O)cc2)nnc1C(F)(F)F,0,0,0,0
CCN(c1nc(N)c(C(=O)N=C(N)N)nc1Cl)C(C)C,0,-5.7,0,0
O=C1Nc2cc(C(=O)NCCCN3CCOCC3)ccc2S/C1=C/c1ccccc1F,-,0,0,0
N=c1c2c(-c3ccccc3)c(-c3ccccc3)n(Cc3ccco3)c2ncn1CCCn1ccnc1,-,-7.7,0,0
COc1cc(OC)c(NC(C)C(=O)N2CCCC2)cc1Cl (stereo unspecified),0,0,0,-8.7
CCCCN(C)c1c(C)nc2ccc(C(=O)N(C)Cc3ccco3)cn12,0,-,-,-
SMILES,H9c2 TAG inh,Kir21 block,CHT allo act,CHT block
Cn1c(NCc2ccccc2F)nc2cc(-c3cccc(C(F)(F)F)c3)sc2c1=O,0,-,-,-
Cc1c(NC(=O)COC(=O)/C=C/c2cccc(Cl)c2)c(=O)n(-c2ccccc2)n1C,0,-,-,-
Cc1nn(-c2ccccc2)c2nc(C(F)F)cc(C(F)F)c12,0,-,-,-
COc1cc(C)c(S(=O)(=O)N2CCCC2)cc1C(C)C,0,-4.4,0,0
CC(C)Oc1ccccc1OCCCOc1cccc2cccnc12,0,-6.56,0,0
NS(=O)(=O)c1ccc(CCNC(=O)COC(=O)CC(c2ccccc2)c2ccccc2)cc1,-,-5.1,0,0
Cc1cc(C)c2c(c1C)C(=O)CCC2,0,-,-,-
CCn1c(SC)nnc1C1CCCN(CC(=O)Nc2ccccc2N2CCOCC2)C1 (stereo unspecified),-,0,0,0
CN(C)CCCNC(=O)C[C@H]1C[C@H](C(=O)N2CCOCC2)[C@@]2(CCC3CCCC3)c3[nH]c4cc(-c5ccco5)ccc4c3CCN2C1=O,60,-,-,-
CCOC(=O)Nc1sc(C)nc1-c1ccccc1,-,0,0,0
C#CCN(C[C@@H]1[C@@H](OC(=O)NCc2ccccc2F)[C@@H](OC(=O)NCc2ccccc2F)Cn2c(=O)ccc(=O)n21)S(=O)(=O)c1ccc(C)cc1,69,-,-,-
N=c1sccn1CC(=O)Nc1cccc(Oc2ccccc2)c1,0,-4.3,0,0
COc1ccc(CNCCC(c2ccc(F)cc2)c2ccc(OC(C)C)cc2)cc1OC (stereo unspecified),0,-9,0,0
COc1ccc(C(=O)OCc2csc(C)n2)c(O)c1,0,0,0,0
CCOC(=O)CN1C(=O)SC(Nc2ccc(C)cc2)C1=O (stereo unspecified),0,0,0,0
Cc1ccc(S(=O)(=O)N(C)C)cc1NC(=O)c1cc(-c2ccco2)nc2ccccc12,0,0,0,0
CN(CCOc1ccc(Cl)cc1)C(=O)c1cccc(S(=O)(=O)N2CCN(c3ccc(F)cc3)CC2)c1,0,-,-,-
